HT1080 IDH1KD tx: HT-1080 IDH1 knockdown cell toxicity (counter line). HT-1080 IDH1 knockdown viability, ATP luminescence, 48 h. Potency, µM (series often up to 46.1 µM), for inactives: at the top dose activity, negative = toxicity, most hits filed as cytotoxic. 360,000 tested, 2% active;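 also: potency is read from the fitted curve at half-maximal effect; 0% = DMSO wells and -100% = cell-free medium wells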
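Assay cells: HT-1080 with IDH1 knockdown, 750 per well, RPMI/5% FBS. Exposure: 48 h at 37 °C following 2 h pre-incubation. Read: CellTiter-Glo luminescence; fitted concentration-response, curve class assigned.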
HT1080NT lethal: kills 2HG-producing HT-1080-NT fibrosarcoma cells; HT-1080-NT fibrosarcoma viability, CellTiter-Glo ATP luminescence, 48 h; Potency, µM (series often up to 46.1 µM), for the others: at the highest dose activity, negative = less viability, actives largely listed as cytotoxic; 360,000 tested, 1.6% active; AID 686970;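 also: NT is the 2HG producing partner of a matched IDH1 knockdown line; potency is read from the fitted curve at half-maximal effect; 0% = DMSO-treated cells and -100% = media-only wells without cells; nearly all actives have a fitted effect of over 55% in size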
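Luminescent CellTiter-Glo readout after 48 hours of compound exposure at 37 degrees C defined viability of HT-1080-NT cells. Activity was normalized to DMSO wells and cell-free media wells; concentration-response curves were fitted and assigned curve classes.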
IL-1B inflam inh: blocks inflammasome-driven IL-1 beta release. AID 743279. THP-1 LPS/ATP IL-1B secretion, AlphaLISA, 16 h; hits give low values. activity change, % at 57.5 µM. 360,000 tested, 4.7% active; in the data active = activity change below about -50%; inconclusive = mostly about -30% to -49%
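THP-1 cells pretreated 1 hr with compounds (up to 57.5 uM final), then stimulated with LPS (250 ng/mL final) plus ATP (1.25 mM final); secreted IL-1B measured by AlphaLISA after 16 hr, decreased signal indicating inhibition.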
12-LOX inh: blocks human arachidonate 12S-lipoxygenase; P18054; purified 12hLO, xylenol orange hydroperoxide absorbance; Potency, µM (doses to about 108 µM), without a hit: at the highest dose activity change, negative = inhibition, most hits filed as inhibitors; 580,000 tested, 1.1% active; also: potency is read from the fitted curve at half-maximal effect
Target sequence (P18054 whole entry, looked up): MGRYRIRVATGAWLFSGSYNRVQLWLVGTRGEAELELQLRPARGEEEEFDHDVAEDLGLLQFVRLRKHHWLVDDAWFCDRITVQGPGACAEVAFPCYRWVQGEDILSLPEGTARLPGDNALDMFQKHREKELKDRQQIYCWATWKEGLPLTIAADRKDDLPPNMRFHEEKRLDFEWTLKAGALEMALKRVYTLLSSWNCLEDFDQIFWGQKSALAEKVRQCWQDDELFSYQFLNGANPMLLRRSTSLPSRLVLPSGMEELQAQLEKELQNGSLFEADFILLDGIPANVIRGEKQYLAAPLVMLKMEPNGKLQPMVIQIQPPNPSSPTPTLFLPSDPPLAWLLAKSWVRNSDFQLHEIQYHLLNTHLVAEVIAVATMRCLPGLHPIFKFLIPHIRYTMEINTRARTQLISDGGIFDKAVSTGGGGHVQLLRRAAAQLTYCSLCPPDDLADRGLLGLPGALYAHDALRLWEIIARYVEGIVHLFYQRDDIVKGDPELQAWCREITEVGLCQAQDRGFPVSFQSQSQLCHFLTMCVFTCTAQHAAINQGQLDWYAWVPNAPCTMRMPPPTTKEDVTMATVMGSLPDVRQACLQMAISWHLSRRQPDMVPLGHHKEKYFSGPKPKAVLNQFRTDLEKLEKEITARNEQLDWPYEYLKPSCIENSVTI
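Purified human 12hLO at 150 nM in 25 mM Hepes, 0.01% Triton X-100, pH 7.0, preincubated 15 min at room temperature with compound. Reaction started with 40 uM arachidonic acid, 30 min at room temperature. Hydroperoxide measured by Fe-xylenol orange, 573/405 nm absorbance ratio.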
DT40 TDP1 CPT: DT40-hTDP1 cell growth loss with CPT; chicken DT40 Tdp1-/-;hTDP1 cells + 20 nM CPT, ATP luminescence, 48 h; Potency, µM (top dose mostly 46.2 µM), for the others: at the highest dose activity change, negative = growth inhibition, actives largely listed as inhibitors; 420,000 tested, 12% active; also: potency is read from the fitted curve at half-maximal effect; nearly all actives have a fitted effect of over 55% in size
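Chicken DT40 Tdp1-/- cells complemented with human TDP1, 400 cells/well, exposed to compounds plus 20 nM camptothecin for at least 48 h at 37 C; viability read as ATP content by CellTiter-Glo luminescence.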
DT40 TDP1 no CPT: qHTS for Inhibitors of human tyrosyl-DNA phosphodiesterase 1 (TDP1): qHTS in cells in absence of CPT | DT40 Tdp1-/- hTDP1 cells, no CPT, ATP luminescence, 48 h | Potency, µM (highest dose often 46.2 µM), inactives show top-dose activity change, negative = growth inhibition, usual class: inhibitors | 420,000 tested, 15% active | AID 686978, 2013; also: potency is read from the fitted curve at half-maximal effect; nearly all actives have a fitted effect of over 55% in size
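Compound effects on proliferation are scored in DT40 Tdp1-/-;hTDP1 cells in the absence of CPT. ATP levels (CellTiter-Glo luminescence) are recorded after a ≥48 hr, 37 °C incubation.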
* marks the source's active call; other numbers are inactive results; ? = inconclusive; . = not tested or not shown; [ ] = remark or other dose. This excerpt belongs to a sample that is enriched for hits. Unless noted, calls follow the shape of the dose curve; as a rule, active = well fitted curve in the direction sought with a large enough effect; inconclusive = small, poorly fitted or top-dose-only effect, or another doubt; inactive = no such curve, though single readings can be large; an effect the other way counts as inactive or inconclusive. Unless noted, % is scaled to controls: 0 for no effect and ±100 for the full control effect.

SMILES	HT1080 IDH1KD tx	HT1080NT lethal	IL-1B inflam inh	12-LOX inh	DT40 TDP1 CPT	DT40 TDP1 no CPT
N#Cc1ccccc1NC(=O)C1CCCC1	.	.	.	-37%	.	.
O=C(NNc1ncc(C(F)(F)F)cc1Cl)c1c(Cl)cccc1Cl	7.3µM*	?	19	-19%	4.1µM*	4.1µM*
COCCc1noc(-c2nc(-c3ccccc3)no2)n1	.	.	.	26%	.	.
CCOC(=O)c1ccc(P(=O)(c2ccccc2)c2ccccc2)cc1	-12%	-10%	-8	1%	?	23µM*
CCCc1nc2ccc(NC(=O)c3cccs3)cc2c(=O)n1Cc1ccccc1Cl	17%	8%	-14	-5%	?	16µM*
CC(=O)CCSc1nnc(-c2cccc(S(=O)(=O)N3CCOCC3)c2)o1	5%	-2%	-4	-8%	-24%	-17%
Cc1cnc(C(=O)N2CCN(S(=O)(=O)c3cccc(Br)c3)CC2)cn1	7%	6%	10	1%	-28%	?
CCN(CC)c1ccc2c(c1)oc(=O)c1c(Cl)cc(=O)oc12	2.6µM*	?	-126*	.	2.6µM*	5.2µM*
Nc1nc(CN2CCN(Cc3ccccc3)CC2)nc(Nc2ccccc2)n1	?	?	13	2%	-27%	-26%
COc1cccc(NC(=O)Nc2ccc3snnc3c2)c1	.	.	.	0%	?	?
COc1c2c(cc3oc(=O)ccc13)OC(C)(C)C=C2	-5%	0%	10	?	?	26µM*
COc1ccc(CN2CCC3(C2)C(=NC2CCCCC2)NC(=O)N3c2cccc(OC)c2)cc1 (stereo not drawn)	.	.	.	3%[6.33 µM]	.	.
Cc1ccc(S(=O)(=O)N2CCN(Cc3ccccn3)CC2)cc1	-1%	-3%	40	-13%	-17%	?
COCC1CN(C2CCC2)CC12CCN(C(=O)Cn1cccn1)CC2 (stereo not drawn)	.	.	.	86%	.	.
C/C(=N\Nc1ccc([N+](=O)[O-])cc1)c1ccc(O)cc1	?	?	-61*	?	?	?
CC(C)(C)c1cc(N2CCOCC2)n2ncc(-c3ccc(Cl)cc3)c2n1	5%	?	-1	104%	?	13µM*
CCOc1ccc(NC(=O)c2nsc(Cl)c2Cl)cc1	-1%	0%	26	13%	-25%	-21%
CC(=O)Nc1ccc2nc(SCC(=O)NCCOc3ccccc3)sc2c1	-1%	2%	10	2%	15µM*	15µM*
O=C(C[n+]1ccc2ccccc2c1)c1cccc2ccccc12	?	?	?	?	13µM*	8.2µM*
CC(=O)NC1CCN(Cc2cn(-c3ccccc3F)nc2-c2cc(C)sc2C)C1 (stereo not drawn)	.	.	.	87%	.	.
CC(C)c1nc(SCC(=O)Nc2nc3c(s2)CCCC3)c2ccccc2n1	11µM*	?	-63*	-23%	18µM*	11µM*
Nc1ncnc2c1ncn2[C@@H]1O[C@H](CNCc2ccc(OCc3ccccc3)cc2)[C@@H](O)[C@H]1O	-25%	-26%	0	-1%	18µM*	10µM*
CCOC(=O)c1[nH]c2c(c1Cc1ccccc1)C(=O)CC(c1ccc(Cl)cc1)C2 (stereo not drawn)	.	.	.	-22%	16µM*	23µM*
CC1(OC(=O)CCc2ccccc2)C(=O)C=C2C=C(c3ccc(C#N)cc3)N(Cc3ccccc3)C=C2C1=O (stereo not drawn)	?	-3%	4	-16%	18µM*	?
O=C1C2C(C(=O)N1/N=C/c1cc(Br)cc([N+](=O)[O-])c1O)C1C=CC2C12CC2 (stereo not drawn)	-27%	-27%	?	9%	?	16µM*
SMILES	HT1080 IDH1KD tx	HT1080NT lethal	IL-1B inflam inh	12-LOX inh	DT40 TDP1 CPT	DT40 TDP1 no CPT
Cc1c(Cl)cccc1NC(=S)NCCc1ccc(Cl)cc1	?	?	.	25µM*	?	?
CCOc1cc(/C=C2\C(=N)N3N=C(S(C)(=O)=O)SC3=NC2=O)ccc1OCCOc1cccc(OC)c1	-21%	?	-9	?	-3%	13µM*
CCOc1ccc2nc(N3CCCC(C(=O)NCCc4ccc(C)cc4)C3)sc2c1 (stereo not drawn)	.	.	.	4%	12µM*	15µM*
CCCCN(C)C(=O)c1cc2cc3ccc(OC)cc3nc2o1	?	?	?	0%	-16%	-17%
CN(CC(=O)NC(C)(C)C)C(=O)c1ccc2ccccc2n1	.	.	.	46%	.	.
Cc1ccc(/C=N/O)o1	.	.	.	-1%	.	.
Cc1ccc(Cl)cc1N1CCN(C(=O)c2ccc3c(c2)N(Cc2ccccc2F)C(=O)c2ccccc2S3=O)CC1 (stereo not drawn)	.	.	.	-15%	?	?
Cc1ccccc1N1CCN(Cc2ccc(Br)o2)CC1	-18%	-1%	-7	?	?	-30%
COC(=O)c1c(-c2ccc(Cl)cc2)noc1N1CCN(c2cc(C)ccc2C)CC1	.	.	.	-10%	15µM*	21µM*
O=C1C2C3C=CC(C3=C(c3ccccc3)c3ccccc3)C2C(=O)N1CCO (stereo not drawn)	0%	8%	-13	0%	-28%	?
COCCN1C(=O)[C@@H]2C[C@@H](CN2C(=O)C2CCOCC2)Oc2ccccc21	.	.	.	34%[176 µM]	.	.
CC1(C(=O)NS(=O)(=O)C2CC2)CCCN(C(=O)c2ccc(C(F)(F)F)cc2)C1 (stereo not drawn)	12%	13%	34	6%	0.73µM*	0.65µM*
CC(C)(C)OC(=O)N1CCC(c2c(C(=O)NC3CC3)cnn2-c2ccc(Cl)cc2)CC1	-4%	5%	16	5%	?	-16%
O=C(C1CCCCC1)N1C[C@@H](O)[C@H](n2cc(-c3ccc(F)cc3)nn2)C[C@@H]1c1ccc(Cl)cc1	?	?	-12	?	?	?
CCOC(=O)c1sc2nc(N3CCOCC3)c3c(c2c1N)CCC3	0%	4%	?	34%	-27%	?
CCNC(=O)c1ccc(CNC(=O)OC(C)(C)C)cc1	.	.	.	-39%	.	.
C=C1CC2C3CC[C@@]4(OCOC45COCO5)[C@@]3(C)C(O)CC2[C@@]2(C)CCC(=O)C=C12 (stereo partly drawn)	?	-25%	-101*	-9%	?	18µM*
CC(NC(=O)CC1(C(=O)O)CCCCC1)c1ccc2c(c1)CCCC2 (stereo not drawn)	.	.	.	-8%	.	.
COc1ccccc1CCC(=O)Nc1ccc2c(c1)c(=O)n(C)n2-c1cccs1	?	?	67	-2%	3.7µM*	3.7µM*
C=CCn1c(SCc2nc3ccccc3o2)nc2ccccc2c1=O	.	.	.	37%	.	.

High-throughput results (PubChem)
